Data: ChEMBL document CHEMBL3988442, “University of Dundee, Small-Polar-MMV Screening Library” (2021)
In all, about 69,000 compounds went through this assay and about 950 (1.4%) showed an effect of 50% or more. For the sample, strong results were picked, then their nearest neighbours and some compounds at random.

test system: Mycobacterium tuberculosis; test: Cornell M. t heat shock assay; type: functional, organism-based; set-up: dose or concentration left out as unconfirmed; note: in the data most compounds retested in dose-response had high values

Structure (SMILES) | Percent Effect [%]
Cc1nc(CN2CCCC(N(C)c3ccc(C#N)cn3)C2)no1 (stereo not drawn) | -30.96
CC(C)c1ncc2c(n1)CN(Cc1nc(Cc3ccccc3)no1)CC2 | 21.5
COc1ccccc1C(=O)N1CC(=O)N(CC2CC2)CC(O)C1 (stereo not drawn) | 43.16
OCc1ccc(CN(CCCn2ccnc2)Cc2ccncc2)o1 | -4.525
Cl.Cl.Cn1cc(C(=O)NCc2cncc3c2CCN(c2ccccn2)C3)cn1 | -14.06
O[C@@H]1CN(Cc2cc(Cl)cc3cccnc23)C[C@@H]1O | -38.19
CCS(=O)(=O)N1CC(=O)N(CCCc2ccccc2)CC(O)C1 (stereo not drawn) | -6.774
CN(C)C(C(=O)N1CCC(N2CCSCC2)CC1)c1ccccc1F (stereo not drawn) | 64.18
CC(C)Cc1ncc2c(n1)CN(c1nccc(NC(C)C)n1)C2 | 83.11
CN(Cc1noc(C2CC2)n1)C1CCN(Cc2ccc(F)c(F)c2)C1 (stereo not drawn) | -5.311
COc1ccccc1CN1CC(O)CN(S(=O)(=O)C(C)C)CC1=O (stereo not drawn) | 61.24
Cc1ccccc1Oc1ncccc1CNS(=O)(=O)N(C)C | -10.74
Cl.FC(F)(F)c1nc(C2CCNCC2)no1 | -8.269
c1csc(C2(NCc3csc(C4CC4)n3)CCCC2)n1 | 66.7
COCc1nc(N2CC[C@H](N(C)C)C2)c2cnn(C)c2n1 | -4.11
Cc1ccc(C2(CN3CCN(Cc4cn(C)nc4C)CC3)CC2)cc1.Cl | 5.814
Cc1ccccc1CN1C[C@@H]2COC[C@]2(CNC(=O)C2CCC2)C1.O=C(O)C(F)(F)F | 17.62
Cc1ccc(N(CC(=O)N2CCCCC2)C(=O)C2CCCO2)cc1 (stereo not drawn) | -0.08324
Cn1c(CCC(=O)N2CCCC3(CC2)CNC(=O)O3)nc2cccnc21 (stereo not drawn) | -15.92
O=C(Cc1cnccn1)N1C[C@H]2CC[C@@H]1CN(Cc1cscn1)C2 | -4.902

Structure (SMILES) | Percent Effect [%]
COc1ccc(Oc2ncccc2NC(=O)N2CC[C@H](O)C2)cc1 | -5.111
COc1cc(C#N)ccc1OC12CCCN(CC1)C2 (stereo not drawn) | -7.079
COCC(C)N1CCc2onc(-c3ccc(C(F)(F)F)cc3)c2C1 (stereo not drawn) | 16.68
O=C(O)C(F)(F)F.O=C1[C@H]2CN(Cc3ccco3)C[C@H]2CN1c1ccsc1 | 26.88
O=C(Cc1ccccc1)N1C[C@@H]2OCCN(CC3CCCO3)[C@@H]2C1.O=C(O)C(F)(F)F (stereo partly drawn) | -18.47
CNC(=O)CN1CC[C@H]2CN(C(=O)c3cc[nH]n3)C[C@H]2C1.O=C(O)C(F)(F)F | 6.516
CCc1ccc(CN2CCCn3c(nc(Cn4ccnc4)cc3=O)C2)o1.O=C(O)C(F)(F)F.O=C(O)C(F)(F)F | -19.48
Cc1nc(CN2CCO[C@@H]3CN(Cc4cccs4)C[C@@H]3C2)cs1.O=C(O)C(F)(F)F.O=C(O)C(F)(F)F | -15.47
Cc1ccnc(NCCSc2nccn2C)n1 | 9.062
O=C(O)C(F)(F)F.O=C(O)C(F)(F)F.O=C1CC[C@]2(CC[C@@H](NCc3cccnc3)CC2)N1Cc1ccccc1 | -11.79
c1ccc(Cc2nc(CNCCn3cccn3)cs2)cc1 | 96.34
Cc1cnn(CC2CCCCN2Cc2nccn2CC(F)(F)F)c1 (stereo not drawn) | 52.97
Cc1cccc(C(=O)N2C[C@@H](C)[C@@]3(CCN(c4ccsc4)C3=O)C2)n1.O=C(O)C(F)(F)F | 5.09
Cl.Cl.c1cnc(NCc2cncc3c2CCN(CC2CC2)C3)nc1 | -5.572
Cn1cnc(S(=O)(=O)N2C[C@@H]3CC[C@H](C2)N(Cc2ccccn2)C3)c1 | 7.06
Cc1cnn(CC2CCCN2Cc2ncc(-c3ccccc3)o2)c1 (stereo not drawn) | 61.17
COc1cccc(C(=O)NC(c2ccccn2)[C@H]2CC[C@H](CN)CC2)c1 (stereo partly drawn) | 14.74
O=C(O)C(F)(F)F.O=C(c1ccc(F)cc1)N1C[C@H]2CCC[C@@]2(COCc2ccccn2)C1 | 7.203
Cc1cccc(NC(=O)c2csc(NCC(C)C)n2)n1 | -0.3454
Cc1sc2nc(CCN)nc(N(CCN(C)C)CC3CCCO3)c2c1C (stereo not drawn) | -25.67

Structure (SMILES) | Percent Effect [%]
O=C(O)C(F)(F)F.O=C(O)C(F)(F)F.O=C1CC2(CCN(Cc3ccncc3)C2)CN1c1ccc2c(c1)OCO2 (stereo not drawn) | -29.31
CC(C)(C#N)C(=O)Nc1nccn1Cc1ccc(Br)cc1 | 102.4
O=C(NC1CCCCC1)N1CCc2onc(COc3cccnc3)c2C1.O=C(O)C(F)(F)F | 9.654
O=C(O)C(F)(F)F.O=C1CCC2(CCN(Cc3ccc(F)cc3)CC2)N1Cc1ccccc1 | 1.967
COCC1c2c(cnn2C)CCN1Cc1ccc(C)cc1.O=C(O)C(F)(F)F.O=C(O)C(F)(F)F (stereo not drawn) | -35.12
Cc1cccc(CN2C(=O)C[C@H]3[C@@H]2CCN3Cc2ccco2)n1.O=C(O)C(F)(F)F.O=C(O)C(F)(F)F | -4.137
CC(C1CCN(Cc2ccccc2OC(F)F)CC1)N1CCOCC1 (stereo not drawn) | 90.2
O=C(O)C(F)(F)F.O=C(O)C(F)(F)F.c1cncc(OC[C@]23COC[C@H]2CN(Cc2ccsc2)C3)c1 | -29.89
Fc1ccc(COCC2CCN(Cc3ccccn3)CC2)cc1.O=C(O)C(=O)O | -21.79
CCc1ccc(CN2CCC3(CC2)CC(N2CCN(C)CC2)CO3)cc1.O=C(O)C(F)(F)F (stereo not drawn) | 2.884
CC(C)Cc1cc(CN2C[C@H]3CC[C@@H]2CN(Cc2cscn2)C3)n[nH]1 | 107.7
CCCS(=O)(=O)N1CCCC(c2nc(-c3ccccc3)c[nH]2)C1 (stereo not drawn) | 97.89
Cl.O=C(NCc1cccc(Cl)c1)C1=NOC2(CCNC2)C1 (stereo not drawn) | -31.4
CCN1C[C@@H]2[C@@H](OC)CCN(S(=O)(=O)c3ccccc3)[C@@H]2C1.O=C(O)C(F)(F)F | -5.885
COc1cccc2sc(N3CC(OC(C)=O)C3)nc12 | 4.303
Cc1cnccc1-c1cnn(CCNC(=O)C(C)(C)C)c1C1CC1.Cl | -19.45
Cn1cc(N2CCC3(CCCN(Cc4ccc(F)cc4)C3)C2=O)cn1.O=C(O)C(F)(F)F (stereo not drawn) | -14.44
C[C@]1(O)CN(Cc2ncc[nH]2)CC[C@@H]1Oc1cccc(F)c1 | -7.197
